Experimental findings from PubChem BioAssay (NCI) are described below.

The panel holds about 83,000 compounds, 20% with a hit somewhere; the sample as a whole holds those more often.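 Method: cells in 96-well plates; compound added at one concentration; 48 h incubation; percent growth measured; values under 10 scored active.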 Values without a mark were called inactive. Active and inactive are the calls of the source.

Common to all, as to assay: NCI-60 one-dose screen, 48 h (100 = growth as untreated, 0 = no growth, -100 = all killed)
What all share (conditions): 10 µM unless noted

The test system of assay [1] is NCI-H23 lung.
In assay [2] the test system is NCI-H226 lung.
The subject of assay [3] is HOP-62 NSCLC.
Assay [4] deals with NCI-H460 lung.
Assay [5] concerns HOP-92 NSCLC.
Assay [6] deals with NCI-H522 lung.
Assay [7] relates to A549/ATCC NSCLC.
Assay [8] has as its system 786-0 renal.
Assay [9] has as its system COLO 205 colon.
Assay [10] has as its system DU-145 prostate.
Assay [11] concerns K-562 leukemia.
Assay [12] concerns MALME-3M melanoma.
In assay [13] the test system is MDA-MB-231 breast.
In assay [14] the test system is RXF 393 renal.
For assay [15], the system named is SF-268 CNS.
The test system of assay [16] is SF-295 CNS.
The subject of assay [17] is SF-539 CNS.
The subject of assay [18] is UACC-257 melanoma.
The subject of assay [19] is M14 melanoma.

In the case of `O=C(NCCCl)Nc1ncccc1OCc1ccccc1`, the growth was 99.6% in [1]; 104% in [2]; 100% in assay [3]; 101% in [4]; 103% in [5]; 85.3% in [6]. Moreover, the growth was 103% in assay [7]; 100% in assay [8]; 106% in assay [9]; 105% in [10]; 103% in [11]; 103% in [12]. The growth in assay [13] was 101%; in assay [14], 108%; in assay [15], 102%; in assay [16] it was 99.9%; in [17], 106%; in assay [18], 107%. For the same compound, in assay [19], the growth is 99.8%.

For the compound `O=c1[nH]c(-c2ccccc2)nc2sc3cc(O)ccc3c12`, the growth in assay [1] was 84.6%; in assay [2], 79.6%; in assay [3] it was 105%; in assay [4], 84.1%; in [5], 94.8%; in assay [6], 75.5%. Besides, the growth in assay [7] was 81.6%; in assay [8], 79.3%; in assay [9], 110%; in [10] it was 83.6%; in assay [11], 25.9%; in [12], 74.1%. Besides, the growth was 101% in assay [13]; 82.2% in assay [14]; 86.2% in assay [15]; 95.3% in assay [16]; 82.8% in assay [17]; 109% in [18]. The growth in [19] is 75.2%.

For the compound `CCOC(=O)c1c(C(=O)c2cn(C)c3ccc(Br)cc23)c(-c2cn(C)c3ccc(Br)cc23)n(NC(=O)OC(C)(C)C)c1C`, the growth is 86.5% [100 µM] in assay [1]; 89.7% [100 µM] in [2]; 56.1% [100 µM] in assay [3]; 80.5% [100 µM] in assay [4]; 4.73% [100 µM] (active) in assay [5]; 89.6% [100 µM] in [6]. Further, the growth in [7] is 74% [100 µM]; in assay [8], 32% [100 µM]; in assay [9] it was 98.5% [100 µM]; in assay [10], 97.9% [100 µM]; in assay [11], 89.1% [100 µM]; in assay [12], 32.8% [100 µM]. The growth in assay [13] was 51.2% [100 µM]; in assay [14] it was 24.2% [100 µM]; in assay [15], 82.4% [100 µM]; in assay [16], 33% [100 µM]; in [17] it was 48.3% [100 µM]; in assay [18] it was 94.8% [100 µM]. In addition, the growth in [19] was 82.7% [100 µM].

Regarding `CN(C)Cc1ccc(O)c(C(=O)O)c1`, the growth was 104% in assay [1]; 108% in assay [2]; 106% in assay [3]; 105% in [4]; 95.5% in assay [5]; 102% in assay [6]. For the same compound, the growth was 109% in assay [7]; 107% in assay [8]; 117% in assay [9]; 114% in assay [10]; 107% in [11]; 116% in assay [12]. The growth in [13] is 121%; in assay [14] it was 122%; in assay [15] it was 104%; in [16] it was 123%; in [17], 100%; in assay [18] it was 109%. The growth in [19] is 113%.

Take `Cn1cc(C(=O)c2nc(-c3c[nH]c4ccccc34)no2)c2cc(F)ccc21`: the growth is 65.1% in assay [1]; 75.7% in assay [2]; 30.5% in assay [3]; 14.1% in [4]; 43.6% in [5]; 2.36% (active) in assay [6]. Further, the growth in assay [7] is 40.6%; in [8], 54.6%; in [9], 34.7%; in assay [10], 72.5%; in [11], 16.7%; in [12], 37.3%. Moreover, the growth was 57.1% in assay [13]; 89.9% in [14]; 54.9% in assay [15]; 20.7% in assay [16]; 30% in assay [17]; 51.2% in assay [18].

Regarding `NS(=O)(=O)c1ccccc1NC(=O)Nc1nc2ccccc2s1`, the growth was 90.8% in assay [1]; 91.5% in assay [2]; 96.1% in assay [3]; 103% in assay [4]; 99.1% in assay [5]; 91.9% in assay [6]. The growth in assay [7] was 101%; in assay [8], 98%; in [9], 109%; in assay [10], 106%; in [11], 97.5%; in [12], 91.9%. Besides, the growth in assay [13] was 97%; in [14], 98.4%; in assay [15] it was 98.1%; in assay [16], 94.6%; in assay [17], 95.8%; in [18] it was 102%. In [19], the growth is 93.5%.

Turning to `COc1ccc(C(=O)Nc2cccc(-c3cc(=O)c4c(OC)c(OC)c(OC)cc4o3)c2)cc1`, the growth in assay [1] was 57.5%; in assay [2], 69.9%; in [3], 72.5%; in assay [4], 42.1%; in assay [5], 6.67% (active); in assay [6], 44.5%. The growth in assay [7] was 64.7%; in [8], 55%; in [9] it was 73.1%; in assay [10] it was 56.5%; in assay [11], 20.6%; in [12] it was 53.4%. Also, the growth in assay [13] was 57.2%; in assay [14], 53.6%; in assay [15], 58.4%; in [16], 59.6%; in assay [17] it was 66.3%; in [18], 105%. Besides, the growth in assay [19] was 68%.

Take `CCCCNC(=O)Oc1ccc(/C(=C(/C)Cc2ccc(OC)cc2)c2ccc(OCCN(CC)CC)cc2)cc1`: the growth in assay [1] is 97%; in [2], 101%; in assay [3], 91.5%; in assay [4], 53.3%; in [6], 85.3%; in assay [7], 61.2%. Further, the growth in assay [8] was 69%; in assay [9], 46.8%; in [10], 91.7%; in assay [11], 3.84% (active); in assay [12], 88.1%; in assay [13], 88.8%. The growth in assay [14] is 81.7%; in assay [15], 86.2%; in assay [16], 86.6%; in assay [17], 77.8%; in [18] it was 90.7%; in assay [19] it was 52.1%.

Regarding `COc1cc(-c2nccc3[nH]c(-c4ccc5cc[nH]c5c4)nc23)cc(OC)c1OC`, the growth was 26.1% in [1]; 19.3% in assay [2]; -19.6% (active) in [3]; 2.58% (active) in [4]; -8.58% (active) in [5]; -59.5% (active) in assay [6]. Moreover, the growth in [7] was -28.5% (active); in assay [8], -56% (active); in [9] it was -71.5% (active); in assay [10] it was 18.2%; in assay [11], -14.4% (active); in assay [12], 21.7%. The growth in [13] is -20.3% (active); in assay [14], 18%; in [15], 19.3%; in [16], -59.4% (active); in assay [17], -19.5% (active); in assay [18], 29.6%. Also, the growth in assay [19] was 4.35% (active).

Take `Cc1cccc(CNc2c3ccccc3nc3ccccc23)c1`: the growth in assay [1] is 29.7%; in assay [2], 40.6%; in [3], 40.4%; in [4], 8.71% (active); in assay [5] it was 7.05% (active); in assay [6], 52.1%. Moreover, the growth is 22.6% in assay [7]; 24.2% in assay [8]; -16.2% (active) in assay [9]; 33.9% in assay [10]; 1.88% (active) in assay [11]; 14.1% in assay [12]. In addition, the growth in [13] was 38.7%; in assay [14] it was -1.71% (active); in assay [15] it was 52%; in assay [16] it was 25.3%; in assay [17] it was 11.7%; in assay [18], 36.2%. Further, the growth in [19] is 22.8%.

As for `CC(=O)c1c(C)nc(SCC(=O)Nc2cccc(O)c2)n1-c1ccc(Cl)cc1`, the growth was 94.3% in [1]; 107% in [2]; 105% in assay [3]; 94.5% in assay [4]; 100% in assay [5]; 83.9% in assay [6]. Besides, the growth in [7] is 96.2%; in assay [8], 102%; in assay [10], 103%; in [11], 105%; in assay [12], 90.8%; in [13] it was 82.1%. The growth in assay [14] was 92%; in [15] it was 96.2%; in [16], 97.4%; in assay [17] it was 105%; in [18], 101%; in assay [19], 94.4%.

As for `O=c1c2cccc3c(N4CCCC4)ccc(c32)c2nc3ccccc3n12`, the growth in assay [1] is 68.2%; in [2], 55.3%; in assay [3] it was 66.1%; in assay [4], 16.1%; in [5], 40.7%; in assay [6], 71.2%. Further, the growth in assay [7] is 35.6%; in assay [8], 88.3%; in [9], 63.6%; in assay [10], 78.1%; in assay [11] it was 76%; in [12], 70.4%. Also, the growth was 77.1% in assay [13]; 103% in [14]; 92% in assay [15]; 59.8% in [16]; 91.3% in assay [17]; 91.8% in assay [18]. The growth in assay [19] is 91.5%.

On to `Cc1c(O)cc(-c2cnc(Nc3ccccc3)s2)c(O)c1C`, for which the growth was 87.1% in assay [1]; 98.6% in assay [2]; 97.4% in assay [3]; 99.3% in assay [4]; -64.4% (active) in assay [5]; 83.4% in [6]. In addition, the growth is 93.1% in [7]; 107% in assay [8]; 107% in [9]; 105% in [10]; 87.2% in [11]; 107% in assay [12]. In addition, the growth in [13] is 99.2%; in [14], 99.5%; in assay [15], 105%; in assay [16], 98.9%; in [17], 95%; in [18] it was 106%.

For `O=C1NC(=C(Cl)Cl)/C(=N\S(=O)(=O)NCc2ccccc2)N1`, the growth is 104% in assay [1]; 99.2% in [2]; 102% in [3]; 110% in assay [4]; 107% in assay [5]; 81.4% in [6]. For the same compound, the growth in [7] is 94.1%; in assay [8], 100%; in assay [9], 121%; in assay [10] it was 105%; in [11], 81.4%; in [12] it was 104%. Further, the growth in [13] was 115%; in assay [14], 113%; in assay [15], 102%; in assay [16], 114%; in assay [17], 93.7%; in [18], 85.6%. For the same compound, the growth in assay [19] is 94.3%.

Consider `CCOc1nc(-c2ccccc2)cc2c(O)c(C(=O)N/N=C/c3ccccc3)[nH]c(=O)c12`, for which the growth in [1] was 111%; in [2], 106%; in assay [3], 115%; in assay [4], 114%; in assay [5] it was 107%; in assay [6], 74.4%. Further, the growth in assay [7] was 114%; in [8], 112%; in assay [9], 111%; in [10] it was 115%; in assay [11] it was 48.2%; in [12] it was 136%. For the same compound, the growth in assay [13] is 117%; in assay [14], 119%; in [15], 106%; in assay [16], 134%; in [17], 112%; in [18] it was 101%. Also, the growth in [19] is 118%.

For `O=C(CN1C(=O)NC2NC(=O)NC21)N/N=C/c1ccccc1[N+](=O)[O-]` (centres undefined), the growth in assay [1] was 106%; in assay [2], 87.6%; in assay [3], 103%; in assay [4], 108%; in assay [5] it was 115%; in [6] it was 96.5%. Moreover, the growth was 101% in [8]; 120% in [9]; 113% in [10]; 104% in assay [11]; 107% in assay [12]; 114% in [13]. In addition, the growth is 118% in assay [14]; 107% in assay [15]; 105% in assay [16]; 95.2% in [17]; 116% in assay [18]; 102% in assay [19].
